# Where “and” joins values, the source holds several entries; their conditions need not be identical. Equal entries are not always repeated. Records with an inconclusive call do not appear. Calls of active or inactive are those of the source. Unless noted, the rule behind the calls is not given here. Non-standard residues stand in square brackets, D forms with d. Residues, ends and D or L forms follow the SMILES beside them. *: point of attachment. Sta = CC(C)C[C@H](N)[C@@H](O)CC(=O)O; Isovaleryl = CC(C)CC(=O)*
# What was measured:
# [1] = qHTS profiling of the MIPE4 collection as inhibitors of Plasmodium falciparum (3D7) proliferation (AID 743344);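 note: scaled between DMSO vehicle wells and 0.29 µM artemisinin as full inhibition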; details: P. falciparum 3D7 in erythrocytes, SYBR Green DNA fluorescence, 72 h
# Summary of the method: (§1)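 Parasite DNA was quantified by SYBR Green I fluorescence (ex 485, em 535 nm) after overnight lysis in saponin/Triton buffer at room temperature. Cultures at 0.3% parasitemia and 2.5% hematocrit were first exposed to compound for 72 h at 37 C; signals were normalised to artemisinin (0.29 uM) and vehicle wells.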
# [2] = qHTS profiling of the MIPE4 collection as inhibitors of Plasmodium falciparum (DD2) proliferation (AID 743345); details: P. falciparum Dd2 in erythrocytes, SYBR Green DNA, 72 h
# Summary of the method: as §1
# [3] = qHTS profiling of the MIPE4 collection as inhibitors of Plasmodium falciparum (DD2) proliferation (Rep 2) (AID 743346); details: P. falciparum Dd2 in erythrocytes, SYBR Green DNA, 72 h
# Summary of the method: as §1
# [4] = qHTS profiling of the MIPE4 collection as inhibitors of Plasmodium falciparum (HB3) proliferation (AID 743347);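 note: plate controls were DMSO vehicle wells for no effect and artemisinin wells for full effect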; details: P. falciparum HB3 in erythrocytes, SYBR Green DNA, 72 h
# Summary of the method: as §1
# [5] = High-throughput drug toxicity screening in the BPDCN cell line Gen2.2 (AID 1224824); details: Gen2.2 BPDCN cells; at 45.8 µM (top of the series) unless noted;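 note: cells exposed to compounds for 48 h before reading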
# Summary of the method: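 CellTiter-Glo luminescence read after 48 h compound exposure at 37 C defines viability; percent activity set with DMSO as 100% and bortezomib (9.2 uM final) as 0%. 500 exponentially growing cells per well, RPMI plus 10% FBS.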
# [6] = qHTS Assay for Identifying Gametocytocidal Compounds (AID 743244; active = well fitted curve in the direction sought with a large enough effect; an effect the other way counts as inactive or inconclusive;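 note: % is set by controls: 0 for no effect and ±100 for the full control effect; actives lower the fluorescent signal which means gametocytes are killed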); details: P. falciparum 3D7 stage III-V gametocytes, alamarBlue, 72 h; max response: stronger effect = lower value
# Summary of the method: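 Late gametocytes (III–V), P. falciparum 3D7; 72 h drug, then 24 h alamarBlue; resazurin reduction read by fluorescence.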
# [7] = qHTS profiling for inhibitors of Plasmodium falciparum (DD2) proliferation (AID 743323); details: lower = more inhibition; at 28.7 µM (top of the series) unless noted
# Summary of the method: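 P. falciparum Dd2-infected erythrocytes (0.3% parasitemia, 2.5% hematocrit) exposed 72 h at 37 C, 5% CO2. Lysis with SYBR Green, overnight at room temperature, fluorescence 485/535 nm; normalized to 0.29 uM artemisinin and DMSO.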
# [8] = qHTS profiling for inhibitors of Plasmodium falciparum (HB3) proliferation (AID 743324; active = well fitted curve in the direction sought with a large enough effect; an effect the other way counts as inactive or inconclusive;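 note: 100% = DMSO vehicle wells and 0% = artemisinin-treated control wells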); details: Plasmodium falciparum HB3 blood-stage proliferation; at 28.7 µM (top of the series) unless noted
# Summary of the method: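 SYBR Green fluorescence (485 ex/535 em) of lysed cultures, incubated overnight at room temperature in the dark, quantifies parasite DNA. Infected erythrocytes at 0.3% parasitemia and 2.5% hematocrit were exposed 72 h; values normalized to DMSO and 0.29 uM artemisinin controls.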
# [9] = at 28.5 µM unless noted
compound,measurement,setting,value
C[C@]12CCC(=O)C=C1CC[C@@H]1[C@H]2[C@@H](O)C[C@@]2(C)[C@H]1CC[C@]2(O)C(=O)CO,"parasite growth, % of DMSO control",[1]; [9],76.9%
same,"parasite growth remaining, % of DMSO control (lower = more inhibition)",[2]; [9],93.1%
same,"parasite growth, % of control (lower = inhibition)",[3]; [9],74.9%
same,"growth, % of control",[4]; [9],63%
same,"cell viability, % of control (lower = more cytotoxic)",[5],208%
CNC[C@@H](O)[C@@H](O)[C@H](O)[C@H](O)CO,"parasite growth, % of DMSO control",[1]; [9],65.8%
same,"parasite growth remaining, % of DMSO control (lower = more inhibition)",[2]; [9],123%
same,"parasite growth, % of control (lower = inhibition)",[3]; [9],82.7%
same,"growth, % of control",[4]; [9],75.9%
same,"cell viability, % of control (lower = more cytotoxic)",[5],216%
CN(C)C(=O)[C@H](O)[C@H](Cc1ccccc1)NC(=O)c1cc2cc(Cl)ccc2[nH]1,"parasite growth, % of DMSO control",[1]; [9],6.18%
same,"parasite growth remaining, % of DMSO control (lower = more inhibition)",[2]; [9],54.1%
same,"parasite growth, % of control (lower = inhibition)",[3]; [9],13.9%
same,"growth, % of control",[4]; [9],2.28%
same,"cell viability, % of control (lower = more cytotoxic)",[5],238%
CC(C)Oc1ccc2c(=O)c(-c3ccccc3)coc2c1,max response,[6],-8.04% (inactive) and -1.57% (inactive)
same,"parasite growth, % of DMSO control",[1]; [9],75.9%
same,"parasite growth remaining, % of DMSO control (lower = more inhibition)",[2]; [9],89.9%
same,"parasite growth, % of control (lower = inhibition)",[3]; [9],60%
same,"growth, % of control",[4]; [9],54.5%
same,"cell viability, % of control (lower = more cytotoxic)",[5],181%
CCCCN(CCCC)CCC(O)c1cc2c(Cl)cc(Cl)cc2c2cc(C(F)(F)F)ccc12 (stereo not given),"activity, percent of control",[7],0.468% [at 9.63 µM]
same,"remaining proliferation (% of control), lower = more inhibition",[8],0.576% [at 9.63 µM]
same,"parasite growth, % of DMSO control",[1]; at 9.64 µM (top of the series),7.84%
same,"parasite growth, % of DMSO control",[1]; at 28.5 µM,7.96%
same,"parasite growth remaining, % of DMSO control (lower = more inhibition)",[2]; at 9.64 µM (top of the series),8.22%
same,"parasite growth remaining, % of DMSO control (lower = more inhibition)",[2]; at 28.5 µM,7.14%
same,"parasite growth, % of control (lower = inhibition)",[3]; at 9.64 µM (top of the series),11%
same,"parasite growth, % of control (lower = inhibition)",[3]; at 28.5 µM,10.3%
same,"growth, % of control",[4]; at 9.64 µM (top of the series),5.69%
same,"growth, % of control",[4]; at 28.5 µM,7.8%
same,"cell viability, % of control (lower = more cytotoxic)",[5],34.8%
Cc1cccc(CN2CCN(C(c3ccccc3)c3ccc(Cl)cc3)CC2)c1 (stereo not given),max response,[6],0.914% (inactive)
same,"parasite growth, % of DMSO control",[1]; [9],6.23%
same,"parasite growth remaining, % of DMSO control (lower = more inhibition)",[2]; [9],7.56%
same,"parasite growth, % of control (lower = inhibition)",[3]; [9],22.6%
same,"growth, % of control",[4]; [9],9.08%
same,"cell viability, % of control (lower = more cytotoxic)",[5],156%
CN1CCC(=C2c3ccccc3CCc3sccc32)CC1,"parasite growth, % of DMSO control",[1]; [9],8.53%
same,"parasite growth remaining, % of DMSO control (lower = more inhibition)",[2]; [9],50.7%
same,"parasite growth, % of control (lower = inhibition)",[3]; [9],14.9%
same,"growth, % of control",[4]; [9],8.17%
same,"cell viability, % of control (lower = more cytotoxic)",[5],93.1%
CC(C)CC(=O)N[C@H](C(=O)N[C@H](C(=O)N[C@@H](CC(C)C)[C@@H](O)CC(=O)N[C@@H](C)C(=O)N[C@@H](CC(C)C)[C@@H](O)CC(=O)O)C(C)C)C(C)C (Isovaleryl-VV[Sta]A[Sta]-OH),"parasite growth, % of DMSO control",[1]; [9],59.4%
same,"parasite growth remaining, % of DMSO control (lower = more inhibition)",[2]; [9],99.1%
same,"parasite growth, % of control (lower = inhibition)",[3]; [9],58.8%
same,"growth, % of control",[4]; [9],64.1%
same,"cell viability, % of control (lower = more cytotoxic)",[5],72.5%
CC1Cc2ccccc2N1NC(=O)c1ccc(Cl)c(S(N)(=O)=O)c1 (stereo not given),max response,[6],1.41% (inactive) and -0.446% (inactive)
same,"growth, % of control",[4]; [9],48.2%
same,"cell viability, % of control (lower = more cytotoxic)",[5],106%
Nc1cc(C(Cl)=C(Cl)Cl)c(S(N)(=O)=O)cc1S(N)(=O)=O,max response,[6],0.487% (inactive) and -9.48% (inactive)
same,"parasite growth, % of DMSO control",[1]; [9],103%
same,"parasite growth remaining, % of DMSO control (lower = more inhibition)",[2]; [9],102%
same,"parasite growth, % of control (lower = inhibition)",[3]; [9],142%
same,"growth, % of control",[4]; [9],98.3%
same,"cell viability, % of control (lower = more cytotoxic)",[5],360%
O=C(O)c1cc(=O)c2c(OCC(O)COc3cccc4oc(C(=O)O)cc(=O)c34)cccc2o1,max response,[6],10.5% (inactive)
same,"parasite growth, % of DMSO control",[1]; [9],85.2%
same,"parasite growth remaining, % of DMSO control (lower = more inhibition)",[2]; [9],96.7%
same,"parasite growth, % of control (lower = inhibition)",[3]; [9],106%
same,"growth, % of control",[4]; [9],81%
same,"cell viability, % of control (lower = more cytotoxic)",[5],106%
COc1ccc(C2(C#N)CCC(C(=O)O)CC2)cc1OC1CCCC1 (stereo not given),max response,[6],4.12% (inactive)
same,"growth, % of control",[4]; [9],101%
same,"cell viability, % of control (lower = more cytotoxic)",[5],129%
Cc1nccn1CC1CCc2c(c3ccccc3n2C)C1=O (stereo not given),max response,[6],-12.7% (inactive) and -3.64% (inactive)
same,"parasite growth, % of DMSO control",[1]; [9],89.8%
same,"parasite growth remaining, % of DMSO control (lower = more inhibition)",[2]; [9],80.4%
same,"parasite growth, % of control (lower = inhibition)",[3]; [9],40.2%
same,"growth, % of control",[4]; [9],54.5%
same,"cell viability, % of control (lower = more cytotoxic)",[5],105%
Nc1ncn([C@H]2C[C@H](O)[C@@H](CO)O2)c(=O)n1,max response,[6],-3.47% (inactive)
same,"parasite growth, % of DMSO control",[1]; [9],98%
same,"parasite growth remaining, % of DMSO control (lower = more inhibition)",[2]; [9],99.3%
same,"parasite growth, % of control (lower = inhibition)",[3]; [9],91.2%
same,"growth, % of control",[4]; [9],81.1%
same,"cell viability, % of control (lower = more cytotoxic)",[5],125%
c1cnc2cc3c(cc2n1)C1CNCC3C1,max response,[6],-11.9% (inactive)
same,"parasite growth, % of DMSO control",[1]; [9],94.7%
same,"parasite growth remaining, % of DMSO control (lower = more inhibition)",[2]; [9],96.8%
same,"parasite growth, % of control (lower = inhibition)",[3]; [9],52.2%
same,"growth, % of control",[4]; [9],68.4%
same,"cell viability, % of control (lower = more cytotoxic)",[5],95.8%
Clc1ccc(C(Cn2ccnc2)OCc2c(Cl)cccc2Cl)c(Cl)c1 (stereo not given),"parasite growth, % of DMSO control",[1]; [9],4.82%
same,"parasite growth remaining, % of DMSO control (lower = more inhibition)",[2]; [9],9.61%
same,"parasite growth, % of control (lower = inhibition)",[3]; [9],14.8%
same,"growth, % of control",[4]; [9],7.46%
same,"cell viability, % of control (lower = more cytotoxic)",[5],327%
COc1c(O)cc2c(c1O)[C@@H]1O[C@H](CO)[C@@H](O)[C@H](O)[C@H]1OC2=O,max response,[6],0.91% (inactive)
same,"parasite growth, % of DMSO control",[1]; [9],92.9%
same,"parasite growth remaining, % of DMSO control (lower = more inhibition)",[2]; [9],100%
same,"parasite growth, % of control (lower = inhibition)",[3]; [9],81.9%
same,"growth, % of control",[4]; [9],116%
same,"cell viability, % of control (lower = more cytotoxic)",[5],123%

# From PubChem BioAssay (NCATS)
